Consider eight compounds from PubChem BioAssay (EPA / NIEHS).

The nature of test [1]: TOX21_p53_BLA_p2_viability: Viability Assessment in the Tox21 HCT-116 p53 Agonism Beta-lactamase Assay, Phase 2 (AID 2283591).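 Further: actives lower the ATP signal meaning cytotoxicity.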 An outline of the steps:
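HCT116 p53-bla cells, 4000/well, dosed after 5 h plating (217-fold dilution of DMSO stocks) and incubated 16 h at 37C. Viability taken as cellular ATP by CellTiter-Glo luminescence after 30 min RT; signal loss marks cytotoxicity.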

The target in test [2] is Cellular tumor antigen p53 (Homo sapiens) (UniProt P04637). The experiment in a line: TOX21_p53_BLA_p2_ratio: Tox21 HCT-116 p53 Agonism Beta-lactamase Assay, Ratio, Phase 2 (AID 2283592). Summed up: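 Ratio endpoint: beta-lactamase cleavage of CCF4-AM, blue (460 nm) over green (530 nm). HCT116 reporter line; 16 h treatment, 37C; substrate 2 h RT.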
Chain of Cellular tumor antigen p53 (Homo sapiens) (P04637 whole entry, looked up): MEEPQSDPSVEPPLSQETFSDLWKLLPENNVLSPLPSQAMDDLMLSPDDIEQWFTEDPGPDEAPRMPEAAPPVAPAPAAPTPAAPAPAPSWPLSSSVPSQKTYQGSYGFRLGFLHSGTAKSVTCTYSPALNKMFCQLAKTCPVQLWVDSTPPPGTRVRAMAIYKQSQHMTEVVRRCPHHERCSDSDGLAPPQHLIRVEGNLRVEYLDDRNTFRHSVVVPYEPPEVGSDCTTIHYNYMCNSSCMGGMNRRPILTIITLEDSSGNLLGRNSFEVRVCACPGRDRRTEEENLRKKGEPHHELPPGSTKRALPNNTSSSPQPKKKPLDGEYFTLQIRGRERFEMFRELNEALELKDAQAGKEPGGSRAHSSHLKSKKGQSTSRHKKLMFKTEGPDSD
A short description of test [3]: TOX21_p53_BLA_p3_viability: Viability Assessment in the Tox21 HCT-116 p53 Agonism Beta-lactamase Assay, Phase 3 (AID 2283593).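 Further: cells exposed to compound for 16 h before reading.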 Summed up:
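HCT116 cells, 4000/well, dosed 5 h after plating by pin transfer (217-fold dilution from DMSO stock) and incubated 16 h at 37C, 5% CO2. Viability read as ATP luminescence with CellTiter-Glo after 30 min at room temperature.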

The target of test [4] is Cellular tumor antigen p53 (Homo sapiens) (UniProt P04637). The experiment in a line: TOX21_p53_BLA_p3_ratio: Tox21 HCT-116 p53 Agonism Beta-lactamase Assay, Ratio, Phase 3 (AID 2283596). An outline of the steps:
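Cells were seeded at 4000/well, rested 5 h at 37C, then dosed with DMSO compound solutions (217-fold dilution) for 16 h. CCF4-AM substrate was loaded for 2 h at room temperature, and the 460/530 nm emission ratio was fitted for gain of signal versus DMSO.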

A short description of test [5]: TOX21_p53_BLA_p4_viability: Viability Assessment in the Tox21 HCT-116 p53 Agonism Beta-lactamase Assay, Phase 4 (AID 2283597).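 Further: hits lower the luminescence signal meaning cytotoxicity.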 An outline of the steps: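 Cytotoxicity was inferred from loss of CellTiter-Glo luminescence. HCT116 cells had been dosed with compounds after 5 h plating, incubated 16 h at 37C and 5% CO2, and exposed to the CCF4-AM substrate for 2 h.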
Test [6] can be described thus: TOX21_p53_BLA_p5_viability: Viability Assessment in the Tox21 HCT-116 p53 Agonism Beta-lactamase Assay, Phase 5 (AID 2283600). Summed up:
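Luciferase-coupled ATP quantitation of cells treated for 16 h (37C, 5% CO2) with test chemicals delivered in DMSO via a 217-fold dilution; 4000 cells/well; reagent incubated 30 min at room temperature before luminescence reading.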

For test [7], the target named is Cellular tumor antigen p53 (Homo sapiens) (UniProt P04637). As to the kind of experiment: TOX21_p53_BLA_p4_ratio: Tox21 HCT-116 p53 Agonism Beta-lactamase Assay, Ratio, Phase 4 (AID 2283601). An outline of the steps: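 HCT-116 p53 beta-lactamase reporter cells (4000/well) preincubated 5 h, then compound (217-fold dilution of DMSO stock) for 16 h at 37C. CCF4-AM substrate added 2 h at room temperature; 460/530 nm emission ratio fitted upward versus DMSO.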

The target is the same in test [8]. As to the kind of experiment: TOX21_p53_BLA_p5_ratio: Tox21 HCT-116 p53 Agonism Beta-lactamase Assay, Ratio, Phase 5 (AID 2283599). Summed up: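 HCT-116 p53-bla cells (4000/well) plated 5 h, dosed with compound (217-fold DMSO dilution) for 16 h at 37 C; CCF4-AM substrate 2 h at room temperature. Activity is the 460/530 nm emission ratio (405 nm excitation), fitted in gain-of-signal direction versus DMSO.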

A short description of test [9]: CCTE_Harrill_HTTr_Apoptosis_MCF7: CCTE's 6-hour Apoptosis Assessment for the High-Throughput Transcriptomics (HTTr) Platform, in MCF-7 cells cultured in DMEM + 10% fetal bovine serum, Harrill Lab (AID 2284011; active means hit-call score of the fitted dose curve at least 0.9, where 1 is the maximum; inactive means score below 0.9). An outline of the steps: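 MCF-7 cells in DMEM + 10% fetal bovine serum were exposed to chemicals for 6 hours over an eight-point dilution series. Caspase-3/7 activation was imaged by high content imaging with CellEvent Caspase 3/7 Green; bidirectional fitting used DMSO as baseline.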

The nature of test [10]: STM_H9_OrnCyssISnorm_ratio: Stemina devTOX quickPredict H9 human embryonic stem cell (hESC)-based Assay for Ornithine (ORN):Cystine (CYSS) Ratio (AID 2283714). An outline of the steps:
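UPLC-HRMS of spent media: ORN/CYSS ratio of internal-standard-normalized percentages, DMSO (0.1%) baseline. Pluripotent H9 hESCs, 72h exposure, daily re-dosing with fresh media; last 24h media collected.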

Test [11] in a line: STM_H9_NormalizedViability: Cytotoxicity Assessment at 120 hours in the Stemina devTOX quickPredict H9 human embryonic stem cell (hESC)-based Assay (AID 2283784). An outline of the steps: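 CellTiter-Fluor RFU, background-subtracted, expressed relative to 0.1% DMSO neutral control by plate. Pluripotent H9 cells; treatment with daily re-dosing. Plates carried 1uM methotrexate (positive) and 5 nM methotrexate (negative) references.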

Test [12] deals with PGR (gene 5241) (UniProt P06401). The experiment in a line: TOX21_PR_BLA_Followup_Agonist_ratio: Tox21 HEK293 Progesterone Receptor (PR) Agonism Beta-lactamase Follow-Up Assay, Ratio (AID 2283933). An outline of the steps:
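Read-out: ratio of cleaved (ch2) to uncleaved (ch1) beta-lactamase substrate fluorescence, gain-of-signal relative to DMSO baseline. Cells: PR-UAS-bla HEK293T, 2% charcoal-stripped FBS; compound exposure 16 hr, 37C; substrate 2 hr, RT.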

Test [13] shares this target. The experiment in a line: TOX21_PR_BLA_Followup_Antagonist_ratio: Tox21 HEK293 Progesterone Receptor (PR) Antagonism Beta-lactamase Follow-Up Assay, Ratio (AID 2283934). Summed up: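 Read-out: blue/green beta-lactamase FRET ratio (cleaved ch2 over uncleaved ch1), fitted relative to DMSO baseline. Cells: PR-UAS-bla HEK293T, GAL4-UAS reporter, stimulated with 1 nM R5020 final; 16 hr compound exposure, 37C.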

Test [14] can be described thus: TOX21_PR_BLA_Followup_Antagonist_viability: Viability Assessment in the Tox21 HEK293 Progesterone Receptor (PR) Antagonism Beta-lactamase Follow-Up Assay (AID 2283936).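 Further: cells exposed to compound with R5020 agonist for 16 h; hits lower the luminescence signal meaning cytotoxicity.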 An outline of the steps:
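PR-UAS-bla HEK293T cells in medium with 2% charcoal-stripped FBS were treated with compounds plus R5020 for 16 hr at 37C. After the beta-lactamase read, CellTiter-Glo was added to the same wells and luminescence read after 30 min at room temperature.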

The target of test [15] is PGR (gene 5241) (UniProt P06401). As to the kind of experiment: TOX21_PR_LUC_Followup_Agonist: Tox21 HEK293 Progesterone Receptor (PR) Agonism Luciferase Follow-Up Assay (AID 2283937; active means hit-call score of the fitted dose curve at least 0.9, where 1 is the maximum; inactive means score below 0.9). Summed up:
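Luminescence read-out (ONE-Glo, 30 min at room temperature) of PR-driven luciferase in HEK293-PR-A-luc cells after 16 h compound exposure at 37C; gain of signal fitted relative to DMSO baseline.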

The nature of test [16]: TOX21_PR_LUC_Followup_Agonist_viability: Viability Assessment in the Tox21 HEK293 Progesterone Receptor (PR) Agonism Luciferase Follow-Up Assay (AID 2283941).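 Further: loss of signal means cytotoxicity so actives lower viability.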 An outline of the steps:
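Cytotoxicity counter-screen: ATP content by CellTiter-Glo luminescence, loss of signal = reduced viability. HEK293-PR-A-luc, 3,000 cells/well, compound exposure 16 h, 37C.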

Results filed as inconclusive are left out. Activity calls are given as the source filed them. How the source made its calls, unless noted: active means hit-call score of the fitted dose curve at least 0.9, where 1 is the maximum; inconclusive means response in the unintended direction; inactive means score below 0.9.

Chain of PGR (gene 5241) (P06401 whole entry, looked up): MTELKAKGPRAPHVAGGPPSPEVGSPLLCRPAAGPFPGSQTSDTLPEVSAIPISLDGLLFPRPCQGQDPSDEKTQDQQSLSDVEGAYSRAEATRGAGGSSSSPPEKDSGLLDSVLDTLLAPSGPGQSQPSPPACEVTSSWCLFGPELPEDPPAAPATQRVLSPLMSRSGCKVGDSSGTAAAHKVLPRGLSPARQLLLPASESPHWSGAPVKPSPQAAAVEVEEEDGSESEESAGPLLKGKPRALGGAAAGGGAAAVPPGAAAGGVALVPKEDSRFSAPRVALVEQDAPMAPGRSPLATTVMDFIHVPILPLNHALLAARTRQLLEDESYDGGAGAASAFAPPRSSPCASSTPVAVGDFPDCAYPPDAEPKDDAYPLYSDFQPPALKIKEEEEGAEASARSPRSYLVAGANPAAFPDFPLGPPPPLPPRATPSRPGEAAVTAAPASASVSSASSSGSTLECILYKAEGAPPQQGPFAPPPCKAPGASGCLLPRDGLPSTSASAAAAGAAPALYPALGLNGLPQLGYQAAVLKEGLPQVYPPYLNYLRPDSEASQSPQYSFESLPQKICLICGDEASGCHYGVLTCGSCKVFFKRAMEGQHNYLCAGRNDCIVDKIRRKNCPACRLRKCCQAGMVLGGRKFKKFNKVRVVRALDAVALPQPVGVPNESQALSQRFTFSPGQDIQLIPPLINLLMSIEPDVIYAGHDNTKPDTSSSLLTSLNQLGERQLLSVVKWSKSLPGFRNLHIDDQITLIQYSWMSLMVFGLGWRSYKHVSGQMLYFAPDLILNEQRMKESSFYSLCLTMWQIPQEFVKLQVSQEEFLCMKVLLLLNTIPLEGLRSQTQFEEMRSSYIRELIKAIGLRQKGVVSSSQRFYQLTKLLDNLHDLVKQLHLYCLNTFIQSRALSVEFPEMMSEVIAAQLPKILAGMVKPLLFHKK

Regarding `O=NN1CCNCC1`, the compound was called inactive in test [1], in test [2], in [3], in test [4], in [5] and in test [6]. The outcome in test [7] was inactive.
For the compound `CN[C@H]1C[C@@H](N)[C@H](O)[C@@H](O[C@@H]2O[C@H](CO)[C@H](O)[C@@H]3OC4(O[C@H]23)O[C@H](C(N)CO)[C@H](O)[C@H](O)C4O)[C@@H]1O` (stereo partly specified), the compound was classed as inactive in test [1], in test [2], in [3], in [4], in test [5] and in test [8]. The result in test [7] was inactive.
For the compound `CCCC(C)(COC(N)=O)COC(=O)NC(C)C` (stereo unspecified), the result in test [1], in test [2], in test [3], in test [4], in test [5] and in [8] was inactive. Moreover, the result in [6], in test [7] and in test [9] was inactive.
For the compound `Clc1ccc(CO/N=C(\Cn2ccnc2)c2ccc(Cl)cc2Cl)c(Cl)c1`, the half-maximal activity concentration (AC50) in test [1] is 23 µM (active); in test [2], 38.7 µM (active); in test [4], 42.8 µM (active); in [5], 33.4 µM (active); in test [8], 36.3 µM (active); in test [7] it was 33 µM (active). In test [3], the call was inactive.
On to `O=CC=Cc1ccccc1`, for which the compound was classed as inactive in [1], in test [2], in [3], in test [4], in [5] and in test [8]. For the same compound, the compound was called inactive in test [6] and in test [9]. Further, the AC50 is 83.9 µM (active) in test [10] and 93.6 µM (active) in test [11].
Regarding `COc1ccc2c(c1OC)CN1CCc3cc4c(cc3C1C2)OCO4` (stereo unspecified), the compound was called inactive in test [1], in [2], in [3], in test [4], in test [5] and in [6]. For the same compound, the outcome in test [12], in test [14], in test [15] and in [16] was inactive. For the same compound, in [13], the AC50 was 5.55 µM (active).
`Oc1ccc(C2(c3ccc(O)cc3)CCCCC2)cc1`: the half-maximal activity concentration (AC50) was 72.1 µM (active) in [1]; 83.2 µM (active) in test [2]; 44.1 µM (active) in test [3]; 83.7 µM (active) in [4]; 46.3 µM (active) in test [5]; 82.3 µM (active) in test [8]. In addition, the AC50 in test [6] is 74 µM (active). Besides, the outcome in [9] was inactive.
In the case of `C[C@]12CCC(=O)C[C@@H]1CC[C@@H]1[C@@H]2CC[C@@]2(C)[C@H]1CC[C@]2(C)O`, the compound was classed as inactive in [1], in [2], in test [3], in test [4], in test [5] and in test [6]. In [7], the outcome was inactive.
